Assay results from PubChem BioAssay (Tox21).
Where “and” joins values, the source holds several entries; their conditions need not be identical. Equal entries are not always repeated. Records with an inconclusive call do not appear. Where a structure was tested more than once in an assay, its records may differ in their call. Calls of active or inactive are those of the source. The call rests on the fitted dose curve; in most records, active means well fitted curve in the direction sought with a large enough effect in the repeat runs; inconclusive means weak or mixed curves; inactive means no such curve, though single readings can be large; an effect the other way counts as inactive or inconclusive.

What was measured:
[1] = A CellTox Green Cytotoxicity Assay to monitor cytotoxicity in HEK293 cells - 40 hour (AID 1224871); further: nearly all actives have a fitted effect of over 45% in size; further: potency means the concentration at half of the fitted maximal effect
How it was run: (§1)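 Tox21 screen in HEK293: membrane-impermeant cyanine dye fluoresces on binding dead-cell DNA; compound pinned 5 h post-seeding, plates held at 37 C, signal read repeatedly through 40 h.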

[2] = qHTS RealTime-Glo MT Cell Viability Assay in HepG2 cells - 8 hour (AID 1224873); further: nearly all actives have a fitted effect of over 55% in size
How it was run: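 HepG2 cells (600/well) mixed with RealTime-Glo MT reagent, settled 5 h at 37 C/5% CO2 before compound addition. Nonlytic NanoLuc luminescence from viable-cell prosubstrate reduction read repeatedly during 40 h treatment at 37 C.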

[3] = qHTS RealTime-Glo MT Cell Viability Assay in HEK293 cells - 40 hour (AID 1224874); conditions: RealTime-Glo luminescence; max response: stronger effect = lower value; further: nearly all actives have a fitted effect of over 50% in size; further: potency means the concentration at half of the fitted maximal effect
How it was run: (§2)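 HEK293 + NanoLuc + prosubstrate, 600 cells/well; 5 h, 37 C/5% CO2; compound 23 nL in DMSO by pintool; 37 C; luminescence read at 0, 8, 16, 24, 32 and 40 h time points.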

[4] = A CellTox Green Cytotoxicity Assay to monitor cytotoxicity in HEK293 cells - 24 hour (AID 1224875); further: nearly all actives have a fitted effect of over 45% in size; further: potency means the concentration at half of the fitted maximal effect
How it was run: as §1

[5] = A CellTox Green Cytotoxicity Assay to monitor cytotoxicity in HepG2 cells - 16 hour (AID 1224876); further: nearly all actives have a fitted effect of over 45% in size; further: potency means the concentration at half of the fitted maximal effect
How it was run: (§3)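 Measurements at 0, 8, 16, 24, 32 and 40 h of treatment captured CellTox Green fluorescence in HepG2 cells that had been co-plated with reagent and preincubated 5 h at 37 C/5% CO2.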

[6] = qHTS RealTime-Glo MT Cell Viability Assay in HepG2 cells - 32 hour (AID 1224877); further: nearly all actives have a fitted effect of over 55% in size
How it was run: (§4)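 Cell number in HepG2 cultures estimated from NanoLuc luminescence generated by metabolic reduction of a prosubstrate by living cells. The homogeneous, nonlytic format allowed repeated reads at 0, 8, 16, 24, 32 and 40 h of compound exposure.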

[7] = A CellTox Green Cytotoxicity Assay to monitor cytotoxicity in HepG2 cells - 24 hour (AID 1224878); further: nearly all actives have a fitted effect of over 45% in size; further: potency means the concentration at half of the fitted maximal effect
How it was run: as §3

[8] = A CellTox Green Cytotoxicity Assay to monitor cytotoxicity in HepG2 cells - 40 hour (AID 1224879); further: nearly all actives have a fitted effect of over 40% in size; further: potency means the concentration at half of the fitted maximal effect
How it was run: as §3

[9] = qHTS RealTime-Glo MT Cell Viability Assay in HEK293 cells - 0 hour (AID 1224880); further: nearly all actives have a fitted effect of over 45% in size; further: potency means the concentration at half of the fitted maximal effect
How it was run: as §2

[10] = A CellTox Green Cytotoxicity Assay to monitor cytotoxicity in HEK293 cells - 32 hour (AID 1224881); further: nearly all actives have a fitted effect of over 40% in size; further: potency means the concentration at half of the fitted maximal effect
How it was run: as §1

[11] = A CellTox Green Cytotoxicity Assay to monitor cytotoxicity in HepG2 cells - 32 hour (AID 1224883); further: nearly all actives have a fitted effect of over 50% in size
How it was run: as §3

[12] = A CellTox Green Cytotoxicity Assay to monitor cytotoxicity in HEK293 cells - 8 hour (AID 1224884); further: nearly all actives have a fitted effect of over 35% in size; further: potency means the concentration at half of the fitted maximal effect
How it was run: as §1

[13] = qHTS RealTime-Glo MT Cell Viability Assay in HepG2 cells - 16 hour (AID 1224885); further: nearly all actives have a fitted effect of over 50% in size
How it was run: as §4

[14] = qHTS RealTime-Glo MT Cell Viability Assay in HEK293 cells - 24 hour (AID 1224886); further: nearly all actives have a fitted effect of over 50% in size; further: potency means the concentration at half of the fitted maximal effect
How it was run: (§5)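 Homogeneous bioluminescent viability format in HEK293 cells (600 cells/well). Following 5 h at 37 C/5% CO2, 23 nL compound was pintooled; the signal was measured repeatedly during 40 h incubation.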

[15] = qHTS RealTime-Glo MT Cell Viability Assay in HEK293 cells - 8 hour (AID 1224887)
How it was run: as §2

[16] = A CellTox Green Cytotoxicity Assay to monitor cytotoxicity in HEK293 cells - 16 hour (AID 1224888); further: nearly all actives have a fitted effect of over 35% in size
How it was run: as §1

[17] = qHTS RealTime-Glo MT Cell Viability Assay in HepG2 cells - 0 hour (AID 1224889); further: nearly all actives have a fitted effect of over 50% in size; further: potency means the concentration at half of the fitted maximal effect
How it was run: as §4

[18] = A CellTox Green Cytotoxicity Assay to monitor cytotoxicity in HepG2 cells - 8 hour (AID 1224890); further: nearly all actives have a fitted effect of over 45% in size; further: potency means the concentration at half of the fitted maximal effect
How it was run: as §3

[19] = qHTS RealTime-Glo MT Cell Viability Assay in HEK293 cells - 16 hour (AID 1224872); further: nearly all actives have a fitted effect of over 50% in size; further: potency means the concentration at half of the fitted maximal effect
How it was run: as §5

[20] = A CellTox Green Cytotoxicity Assay to monitor cytotoxicity in HepG2 cells - 0 hour (AID 1224882); further: nearly all actives have a fitted effect of over 35% in size
How it was run: as §3
On the % scale 0 is the no-effect control and ±100 the full control effect.

CC(=O)O[C@]1(C(C)=O)CC[C@H]2[C@@H]3C=C(C)C4=CC(=O)CC[C@]4(C)[C@H]3CC[C@@]21C
inactive: Potency [1] | Potency [2] | Potency [4] | Potency [5] | Potency [6] | Potency [7] | Potency [8] | Potency [10] | Potency [11] | Potency [12] | Potency [13] | Potency [15] | Potency [16] | Potency [18]
active: Potency [3] 19.5 µM and 10.7 µM | Potency [9] 5.49 µM and 2.68 µM | Potency [14] 19.5 µM | Potency [17] 347 nM and 952 nM

Nc1cc([N+](=O)[O-])ccc1C(=O)O
inactive: Potency [1] | Potency [19] | max response [3] 9.73% and 6.1% | Potency [4] | Potency [5] | Potency [6] | Potency [7] | Potency [8] | Potency [9] | Potency [10] | Potency [20] | Potency [12] | Potency [13] | Potency [14] | Potency [15] | Potency [16] | Potency [17] | Potency [18]

C=C[C@H]1CN2CC[C@H]1C[C@@H]2[C@@H](O)c1ccnc2ccc(OC)cc12
active: Potency [19] 42.9 µM | Potency [3] 48.2 µM | Potency [14] 48.2 µM
inactive: Potency [1] | Potency [4] | Potency [5] | Potency [6] | Potency [7] | Potency [8] | Potency [9] | Potency [10] | Potency [11] | Potency [12] | Potency [13] | Potency [16] | Potency [17] | Potency [18]

COc1ccc(-c2coc3cc(O)cc(O)c3c2=O)cc1
active: Potency [3] 49.4 µM | Potency [8] 55.4 µM | Potency [14] 44 µM
inactive: Potency [1] | Potency [2] | Potency [4] | Potency [6] | Potency [9] | Potency [10] | Potency [20] | Potency [12] | Potency [13] | Potency [16] | Potency [17] | Potency [18]

CCCCCCCCCCCCO
inactive: Potency [19] | max response [3] -4.3% and -1.21% | Potency [4] | Potency [5] | Potency [6] | Potency [7] | Potency [8] | Potency [9] | Potency [10] | Potency [20] | Potency [11] | Potency [12] | Potency [14] | Potency [15] | Potency [16] | Potency [17] | Potency [18]
active: Potency [1] 4.84 µM

C1CN(SSN2CCOCC2)CCO1
54.4 µM (active) and inactive: Potency [1]
inactive: Potency [19] | max response [3] -14.4% | Potency [5] | Potency [6] | Potency [7] | Potency [8] | Potency [9] | Potency [12] | Potency [14] | Potency [15] | Potency [16] | Potency [17] | Potency [18]

Nc1cc(Cl)c(N)c(Cl)c1
inactive: Potency [1] | Potency [19] | max response [3] 25.2% | Potency [4] | Potency [5] | Potency [6] | Potency [7] | Potency [8] | Potency [9] | Potency [10] | Potency [20] | Potency [11] | Potency [12] | Potency [14] | Potency [15] | Potency [16] | Potency [17] | Potency [18]

Cc1ccc(C(C)(C)C)c(O)c1
active: Potency [1] 23.8 µM and 24.5 µM | Potency [4] 23.8 µM and 24.5 µM | Potency [5] 38.9 µM | Potency [7] 38.9 µM | Potency [8] 34.7 µM | Potency [10] 23.8 µM and 21.9 µM
inactive: Potency [19] | max response [3] -23.8% and -20.7% | Potency [6] | Potency [9] | Potency [20] | Potency [14] | Potency [17]
inactive and 43.6 µM (active): Potency [18]
18.9 µM (active) and inactive: Potency [12]

OC[C@H]1O[C@@H]2O[C@H]3[C@H](O)[C@@H](O)[C@@H](O[C@H]4[C@H](O)[C@@H](O)[C@@H](O[C@H]5[C@H](O)[C@@H](O)[C@@H](O[C@H]6[C@H](O)[C@@H](O)[C@@H](O[C@H]7[C@H](O)[C@@H](O)[C@@H](O[C@H]1[C@H](O)[C@H]2O)O[C@@H]7CO)O[C@@H]6CO)O[C@@H]5CO)O[C@@H]4CO)O[C@@H]3CO
inactive: Potency [1] | Potency [19] | max response [3] -4.99% and 23.3% | Potency [4] | Potency [5] | Potency [6] | Potency [7] | Potency [8] | Potency [9] | Potency [10] | Potency [11] | Potency [12] | Potency [13] | Potency [14] | Potency [16] | Potency [17] | Potency [18]

Oc1ccc(C(c2ccc(O)cc2)C(Cl)(Cl)Cl)cc1
inactive: Potency [1] | Potency [2] | Potency [4] | Potency [5] | Potency [6] | Potency [7] | Potency [8] | Potency [9] | Potency [20] | Potency [11] | Potency [12] | Potency [13] | Potency [15] | Potency [16] | Potency [17] | Potency [18]
active: Potency [3] 34.5 µM
